This is a sample that favours compounds with a hit; in the whole collection about 6.2% have one here.
HT1080 IDH1KD tx – kills HT-1080 cells with IDH1 knockdown. HT-1080 IDH1 knockdown viability, ATP luminescence, 48 h. Potency, µM (titrated, usually from 46.1 µM), usual class: cytotoxic. 360,000 tested, 2% active. AID 686971
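IDH1KD HT-1080 cells, 750/well, RPMI + 5% FBS; compound pinned after 2 h settling; 48 h, 37 °C; CellTiter-Glo luminescence; % activity normalised to DMSO and no-cell wells; curves fitted, classed by r2 and efficacy.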
KB-V1 MDR tox – KB-V1 MDR subline cytotoxicity. KB-V1 MDR cells viability, CellTiter-Glo, 72 h. Potency, µM (series often up to 46.1 µM), most hits filed as cytotoxic. 400,000 tested, 3.4% active. AID 1347076; further: nearly all actives have a fitted effect of over 60% in size
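Readout: CellTiter-Glo luminescence, 10 min after addition. Cells: KB-V1 MDR subline, 72 h at 37 degrees C with compound. Analysis: corrected, normalized data fitted to concentration-effect curves.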
S2 tox – cell viability loss in ATXN counter-screen | S2 cells (HEK-293 line with an ATXN2-luciferase reporter) viability, CellTiter-Fluor protease fluorescence, 24 h | Potency, µM (series often up to 56.7 µM), usual class: cytotoxic | 400,000 tested, 0.49% active | AID 651635; further: nearly all actives have a fitted effect of over 40% in size
HT1080NT lethal – kills 2HG-producing HT-1080-NT fibrosarcoma cells | Potency, µM (top dose mostly 46.1 µM), actives largely listed as cytotoxic | AID 686970 | HT-1080-NT fibrosarcoma viability, CellTiter-Glo ATP luminescence, 48 h | 360,000 tested, 1.6% active;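 further: NT is the 2HG producing partner of a matched IDH1 knockdown line; nearly all actives have a fitted effect of over 55% in size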
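HT-1080-NT; 750 cells/well; 5% FBS RPMI; 48 h compound, 37 degrees C; CellTiter-Glo luminescence; curve fitting and curve-class assignment.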
KB-3-1 tox – KB-3-1 parental cell cytotoxicity; KB-3-1 viability, CellTiter-Glo ATP luminescence, 72 h; Potency, µM (highest dose often 46.1 µM), actives largely listed as cytotoxic; 400,000 tested, 1.4% active; further: nearly all actives have a fitted effect of over 60% in size
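Cytotoxicity in the drug-sensitive parental line KB-3-1 was scored as loss of CellTiter-Glo luminescence following 72 h incubation with compound. Values come from curve fitting of normalized concentration-response data.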
ATXN2 expr inh – inhibitors of ATXN2 expression. HEK-293 ATXN2-luciferase reporter, luminescence, 24 h. Potency, µM (highest dose often 57 µM), actives largely listed as inhibitors. 360,000 tested, 0.72% active. AID 1745845; further: nearly all actives have a fitted effect of over 55% in size
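qHTS (up to 57 uM final) was run with 24 h compound exposure of reporter cells at 37 °C. Each well was multiplexed: SteadyGlo luminescence measured ATXN2-luciferase expression after a fluorogenic Gly-Phe-AFC viability readout (25 uM final).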
A number is an active result; – = inactive; ? = inconclusive; · = no result shown; [ ] = remark or other dose. The call rests on the fitted dose curve; in most records, active means well fitted curve in the direction sought with a large enough effect; inconclusive means small, poorly fitted or top-dose-only effect, or another doubt; inactive means no such curve, though single readings can be large; an effect the other way counts as inactive or inconclusive.

SMILES	HT1080 IDH1KD tx	KB-V1 MDR tox	S2 tox	HT1080NT lethal	KB-3-1 tox	ATXN2 expr inh
CCN1CCc2c(sc(NC(=O)c3ccc(C(=O)c4ccccc4)cc3)c2C(N)=O)C1	?	–	–	21µM	–	–
C=CCN(c1ccc(C(=O)Nc2ccc(C)cc2)cc1)S(C)(=O)=O	–	–	–	–	–	–
COc1ccc(CNC(=O)CNC(C)c2ccc(F)cc2)cc1 (stereo unspecified)	–	–	–	–	–	–
CCCCc1c(Cc2ccccc2)ncn1CCc1ccccc1OC	18.4µM	18.4µM	·	?	20.6µM	14.1µM
COc1ccc(CNCCC(c2ccc(F)cc2)c2ccc(OC)cc2)cc1 (stereo unspecified)	21µM	?	–	21µM	23µM	–
CCOC(=O)c1cc(C#N)c(SCc2ccc(C#N)cc2)nc1C	–	2.3µM	–	–	–	–
COc1cc(/C=C/c2ccc3cccc(O)c3n2)cc(Br)c1OC	?	?	?	?	15µM	–
COc1ccc(CN(CCC(c2ccccc2)c2ccc(OC(C)C)cc2)C(=O)CCl)cc1OC (stereo unspecified)	1.64µM	8.2µM	·	1.46µM	10.3µM	?
COc1ccc(NC(=O)COc2ccc(/C=C/c3cc[n+](C)cc3)cc2OC)cc1	–	–	–	–	?	–
CC(=O)CSc1nc(N)c(C#N)c(-c2cccs2)c1C#N	?	18µM	–	–	–	–
CCOc1ccc2c(c1)/C(=C(\C(Cl)=C(Cl)Cl)[N+](=O)[O-])N2	–	–	·	–	?	–
COc1ccc(CC(=O)N/N=C/c2cc(Br)cs2)cc1OC	–	?	–	–	–	·
COc1ccc(CC(N)c2csc(Nc3cccc(OC)n3)n2)cc1 (stereo unspecified)	–	?	?	26µM	–	–
CC(=O)c1ccc(N2Cc3ccccc3C2=NC(=O)c2cccs2)cc1	–	?	?	–	–	–
CCC(=O)N1CCc2cc(S(=O)(=O)NCCC(=O)NCc3ccc(OC)cc3)ccc21	·	–	–	·	–	–
CCOc1cc(S(=O)(=O)NCc2ccccc2)c(OCC)cc1-n1cnnn1	–	–	–	–	–	–
C[C@H](CO)N1C[C@H](C)[C@@H](CN(C)S(=O)(=O)c2cccc(C#N)c2)OCc2cnnn2CCCC1=O	–	–	–	–	–	–
COc1ccc(Nc2nc(N)c([N+](=O)[O-])c(NC3CCCCC3)n2)cc1	?	?	·	16µM	–	?
COCCN(C(=O)CSc1nnc(-c2cccc(Cl)c2)n1N)c1c(N)n(CC(C)C)c(=O)[nH]c1=O	–	–	–	–	–	·
CC/C(C)=N\Nc1nc(-c2cc3cc(OC)ccc3oc2=O)cs1	15µM	–	–	?	–	–
CCS(=O)(=O)NCc1c(C)ncc2c1CCN(C(=O)c1ccc(F)cc1)C2	·	·	–	·	·	·
COc1cccc(OCC(=O)Nc2cc(Cl)ccc2Oc2ccccc2)c1	–	–	?	–	?	28µM
Cc1ccc(S(=O)(=O)Nc2ccnc3ccccc23)cc1	–	–	–	–	–	–
Cc1onc(-c2ccccc2Cl)c1-c1nc(-c2ccccn2)no1	–	–	–	–	–	–
Cc1c(CN(C)C(=O)c2cc(-c3ccccc3)nc3ccc(Br)cc23)cnn1C	·	–	?	·	–	22µM
CCOc1ccc(S(=O)(=O)NCCC(=O)N2CC=C(c3ccccc3)CC2)cc1	–	?	–	–[9.24 µM]	13µM	?
Cc1ccc(S(=O)(=O)Nc2ccc(O)c3ncccc23)cc1	13µM	?	?	?	–	–
COc1ccc(C2=Nn3c(nnc3-c3ccccn3)SC2)cc1	–	15µM	?	–	?	–
